High-throughput results (PubChem BioAssay)
The list is not random: actives were taken first. Their share in the collection is about 12%.
Pf growth 96h = inhibits malaria parasite growth, 96 h | AID 504834 | P. falciparum luciferase reporter growth, 96 h | actives 6.9% (n = 320,000) | Potency, µM (top dose mostly 28.7 µM), usual class: inhibitors
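Two-generation exposure (96 h) targets delayed-death phenotype. Reporter parasites carrying integrated firefly luciferase, in red cells at 2% hematocrit and 0.05% parasitemia final, kept at 37 C, 5% CO2; luminescence loss indicates inhibition.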
SARS PLP yeast = blocks SARS-CoV papain-like protease in a yeast assay; S. cerevisiae expressing SARS-CoV PLpro, growth rescue; Potency, µM (highest dose often 32.9 µM), hits mostly activators; actives 0.19% (n = 330,000); calls by dose curve; also: nearly all actives have a fitted effect of over 55% in size
Sm TGR inh = S. mansoni TGR enzyme inhibition. Potency, µM (doses to about 114 µM), most hits filed as inhibitors. actives 3% (n = 360,000). purified TGR, DTNB reduction, TNB absorbance 405 nm; also: nearly all actives have a fitted effect of over 60% in size
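First, TGR (20 nM dispensed) and NADPH were mixed with compound. Second, a 15 min room-temperature incubation followed. Third, further NADPH and then DTNB were added to start the reaction. Finally, TNB absorbance was monitored kinetically.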
Pf growth 48h = P. falciparum growth inhibition at 48 hours (one generation); P. falciparum luciferase growth in erythrocytes, 48 h; Potency, µM (top dose mostly 28.7 µM), usual class: inhibitors; actives 5.9% (n = 310,000); AID 504832
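Read-out is firefly luciferase luminescence from an integrated reporter in P. falciparum, so falling signal marks reduced parasite growth. Infected erythrocytes were at 2% hematocrit and 0.1% parasitemia (final) in Albumax-supplemented RPMI 1640.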
Each line names hits and unclear results; the compound was inactive in the other large screens. Unless noted, calls follow the shape of the dose curve; as a rule, active = well fitted curve in the direction sought with a large enough effect; inconclusive = small, poorly fitted or top-dose-only effect, or another doubt; inactive = no such curve, though single readings can be large; an effect the other way counts as inactive or inconclusive.

Cc1nc2ccc(N)cc2c(=O)n1Cc1ccc(Cl)cc1	none
CC(C)CC(c1nnnn1Cc1cccs1)N1CCN(c2nc3ccccc3s2)CC1 (centres undefined)	Pf growth 48h 12µM
CC(C)(C)OC(=O)N1CCC(Cc2cc(-c3cccnc3)no2)(C(=O)O)CC1	none
CCOc1cc(/C=C2\N=C(C)OC2=O)cc(Br)c1OCCc1ccccc1	Pf growth 96h inconclusive (no result: Pf growth 48h)
C[C@]12C(=O)N(c3ccc(F)cc3)C(=O)N1[C@@H]1c3ccccc3OC[C@@H]1[C@H]2c1ccccc1	Pf growth 96h inconclusive
Clc1ccccc1N=C1NN=C(c2cccs2)CS1	none
CCOC(=O)[C@H]1[C@H]2COc3ccc(OC)cc3[C@@H]2N2C(=O)[C@H](C)NC(=O)[C@@]12C	Pf growth 96h inconclusive, Sm TGR inh inconclusive
CC(=O)c1cccc(N(C(=O)c2ccco2)C(C(=O)NC2CCCC2)c2ccc(N3CCOCC3)cc2)c1 (centres undefined)	Pf growth 48h inconclusive
Cc1ccc(S(=O)(=O)c2nc(-c3ccco3)oc2SCC(=O)NCC2CCCO2)cc1 (centres undefined)	Sm TGR inh 35µM, Pf growth 48h inconclusive
O=C(Nc1ccc2c(c1)OCCO2)c1cc2sccc2n1Cc1ccc(F)cc1	Pf growth 96h 10.4µM, Pf growth 48h inconclusive
Oc1ccc(C(c2nnnn2C2CCCCC2)N2CCOCC2)cc1 (centres undefined)	Pf growth 96h inconclusive, Sm TGR inh 2.8µM
CCCCCc1cc(=O)oc2c(C(CCN3CCCC(C)C3)c3ccc4c(c3)OCO4)c(OC)cc(OC)c12 (centres undefined)	Pf growth 96h 4.1µM, Pf growth 48h 7.4µM
CCOC(=O)C1CCN(C2CCN(Cc3nc(-c4ccccc4)no3)CC2)CC1	Pf growth 96h 1.5µM
C#Cc1ccc([C@@H]2C=C(C(=O)O)O[C@H](OCc3ccc(CO)cc3)C2)cc1	Sm TGR inh 35.5µM
Cc1cc(=O)[nH]c(Nc2ccc(C(=O)OC(C)C)cc2)n1	Pf growth 96h 2.6µM, Pf growth 48h inconclusive
O=C(CN1CCN(Cc2ccccc2F)C1=O)NCc1ccco1	Pf growth 96h 13.1µM, Sm TGR inh 28.2µM (no result: Pf growth 48h)
COc1ccc(C2c3ccc4ccccc4c3Oc3ncn(CCCO)c(=N)c32)cc1OC (centres undefined)	Pf growth 96h 1.9µM, Pf growth 48h inconclusive
CCC(C)(C)NC(=O)CN(C(=O)c1ccc(N2CCCC2)nc1)c1ccc(F)cc1	Pf growth 96h inconclusive, Pf growth 48h 4.15µM
O=c1c(-c2ccco2)[n+]([O-])c2ccccc2n1OCc1ccccc1[N+](=O)[O-]	Sm TGR inh 15.8µM
CCn1nc(C(=O)N[C@@H](CCSC)c2nc3ccccc3[nH]2)c2ccccc2c1=O	Pf growth 96h inconclusive (no result: Pf growth 48h)
CCCCOC(=O)C1=C(C)NC(=O)NC1c1cccc([N+](=O)[O-])c1 (centres undefined)	none
O=C(CNC(=O)c1ccco1)OCc1cccc(Cl)c1	Sm TGR inh 44.7µM
Cc1cccn2c(=O)c(C=C(C#N)C#N)c(N3CCN(c4cccc(Cl)c4)CC3)nc12	Pf growth 96h inconclusive, Pf growth 48h 7.4µM
COc1ccc(OCC(O)Cn2c(=N)n(CCN3CCCCC3)c3ccccc32)cc1 (centres undefined)	Pf growth 96h inconclusive, Pf growth 48h 4.65µM
COc1ccccc1C(=O)N1CCCCC1CCN1CCOCC1 (centres undefined)	none (no result: Pf growth 96h, SARS PLP yeast, Pf growth 48h)
O=C(CCc1ccccc1)Nc1nccs1	none
Cc1ccc2c(CN(C)Cc3ccc(Cl)cc3)cc(=O)oc2c1	Pf growth 48h inconclusive
Cc1ccc2nc(-c3ccc(Cl)c(NC(=O)c4cccc([N+](=O)[O-])c4C)c3)oc2c1	none (no result: Pf growth 96h, SARS PLP yeast, Pf growth 48h)
Cc1nc2cccnc2n1C1CCN(S(=O)(=O)N(C)C)CC1	none (no result: Pf growth 96h, SARS PLP yeast, Pf growth 48h)
CCOC(=O)[C@@H]1[C@H]2COc3ccccc3[C@H]2N2C(=O)N(c3ccc(Cl)cc3)C(=O)[C@]12C	Pf growth 96h 8.28µM, Pf growth 48h 13.1µM
CCCCn1c(CN(C)Cc2ccccc2)nc2c1c(=O)n(C)c(=O)n2C	Pf growth 48h 13.1µM
CCOc1ccc(-c2nc(S(=O)(=O)c3ccccc3)c(NC)o2)cc1	Pf growth 96h inconclusive
COc1ccc(CN(C)C2c3ccccc3-c3ccccc32)cc1	Pf growth 96h 11.7µM, Pf growth 48h inconclusive
O=S(=O)(c1ccc(F)cc1)N1CCN(CC(O)COCC2CCCO2)CC1 (centres undefined)	none
O=C1CC(c2ccccc2)Sc2nc3ccccc3n21 (centres undefined)	none
CCCCn1c(C)cc2c(c1=O)[C@H]1O[C@](CCCC)(Cc3c1ccc1ccccc31)O2	none
O=C(COc1ccc2ccccc2c1)N1CCN(c2ccccc2)CC1	none
